Experiment [1] addresses Estrogen receptor (Homo sapiens) (UniProt P03372). Description: qHTS assay for small molecule antagonists of estrogen receptor alpha signaling (AID 588513; active means well fitted curve in the direction sought with a large enough effect in the signal ratio, with a control signal flat, not every such curve was filed as active; the % refers to the signal ratio; further: on the % scale 0 is the no-effect control and ±100 the full control effect). In a few lines:
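Beta-lactamase reporter, antagonist mode, HEK 293 GripTite cells; 0.5nM E2 stimulus, 18 h, 37 C; CCF4 dye 2 h RT; fluorescence. IC50 and efficacy from Hill fits, normalized to E2 and DMSO.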
(qHTS replaces the single test concentration by a dilution series.)

Experiment [2] shares this target. Description: qHTS assay for small molecule agonists of estrogen receptor alpha signaling (AID 588514). Further: nearly all actives have a fitted effect of over 70% in size. Further: potency means the concentration at half of the fitted maximal effect.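 On activation: 0% = vehicle only and 100% = reference agonist.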 In a few lines:
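ER-alpha-UAS-bla GripTite HEK293 cells, 5000/well in 2% charcoal/dextran-stripped FBS medium, treated with compound titrations 18 h at 37 C. CCF4 beta-lactamase read by fluorescence after 2 h RT; normalised to 20 nM 17-beta-estradiol (100%) and DMSO (0%), Hill fit for EC50 and efficacy.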

The target of experiment [3] is Peroxisome proliferator-activated receptor delta (Homo sapiens) (UniProt Q03181). Description: qHTS assay for small molecule agonists of peroxisome proliferator-activated receptor delta signaling (AID 588534).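 Further: 0% = DMSO basal wells and 100% = positive control agonist at 10 µM.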 In a few lines: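 Cells carrying a PPAR-delta beta-lactamase reporter were treated with compounds for 18 h at 37 °C in agonist mode. CCF4 fluorescence was read after 2 h; EC50 and efficacy from Hill fits.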

Experiment [4] deals with Peroxisome proliferator-activated receptor gamma (Homo sapiens) (UniProt P37231). Nature of the experiment: qHTS assay for small molecule antagonists of peroxisome proliferator-activated receptor gamma signaling (AID 588537; active means well fitted inhibition curve with a large enough effect in the signal ratio, with a control signal flat, not every such curve was filed as active; the % refers to the signal ratio;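 further: reporter cells co-stimulated with 50 nM rosiglitazone agonist during compound treatment; % of control where 0% means no effect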). In a few lines: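 Antagonist mode, beta-lactamase reporter in HEK293; charcoal/dextran FBS 1%; 3000 cells/well, 37 C 6-6.5 h; cpd titration + rosiglitazone 50 nM final, 16 h 37 C; CCF4, 2 h RT; 460/530 nm; Hill fit → IC50, efficacy.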

Experiment [5] has as its target Vitamin D3 receptor (Homo sapiens) (UniProt P11473). Nature of the experiment: qHTS assay for small molecule antagonists of vitamin D receptor signaling (AID 588541).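 Further: receptor activated by calcitriol during compound treatment; series mostly up to about 77 µM; on the % scale 0 is the no-effect control and ±100 the full control effect.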 In a few lines: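 Antagonist-mode beta-lactamase reporter assay: HEK293T VDR-UAS-bla cells were exposed to titrated compound alongside 1-alpha,25-dihydroxyvitamin D3 at 3 nM final for 16 h. Values were normalized to the 50 nM agonist control and DMSO basal, with IC50 and efficacy from Hill equation fits.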

Experiment [6] can be described thus: qHTS assay for small molecule agonists of retinoid X receptor alpha signaling (AID 588544).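 On activation: 0% = DMSO basal wells and 100% = reference agonist.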 As to conditions: HEK293T RXRa-UAS-bla, beta-lactamase reporter, 18 h; 530 nm emission.
For experiment [7], the target named is Retinoic acid receptor RXR-alpha (Homo sapiens) (UniProt P19793). The experiment is described as above.
The target in experiment [8] is Thyroid hormone receptor beta (Homo sapiens) (UniProt P10828). Nature of the experiment: qHTS assay for small molecule agonists of thyroid hormone receptor beta signaling (AID 588545).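 Further: 0% = DMSO only and 100% = 10 nM T3.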 In a few lines:
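Beta-lactamase reporter activity under TR response element control is measured in HEK 293 cells after 18 hrs compound exposure. Signal is ratiometric CCF4 fluorescence, 460/530 nm.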

The nature of experiment [9]: qHTS assay for small molecule antagonists of retinoid X receptor alpha signaling (AID 588546; active means well fitted inhibition curve with a large enough effect in the signal ratio, with a control signal flat, not every such curve was filed as active; the % refers to the signal ratio; further: potency means the concentration at half of the fitted maximal effect). As to conditions: HEK293T RXRa-UAS-bla, beta-lactamase ratio, antagonist mode; measured here: W530 green channel, cytotoxicity proxy. The procedure, abridged:
(§1)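 Beta-lactamase reporter inhibition, read as CCF4 fluorescence ratio (ex 405, em 460/530 nm) after 2 h at RT. HEK293T UAS-bla cells, 2500/well, were stimulated with 9-cis-RA at 500 or 100 nM final alongside test compound for 18 h at 37 C.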

Experiment [10] has as its target Retinoic acid receptor RXR-alpha (Homo sapiens) (UniProt P19793). The description is as above. The conditions noted are these: HEK293T RXRa-UAS-bla, beta-lactamase ratio, antagonist mode. The procedure, abridged:
as §1

The target of experiment [11] is Thyroid hormone receptor beta (Homo sapiens) (UniProt P10828). Nature of the experiment: qHTS assay for small molecule antagonists of thyroid hormone receptor beta signaling (AID 588547; active means well fitted inhibition curve with a large enough effect in the signal ratio, with a control signal flat, not every such curve was filed as active; the % refers to the signal ratio;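 further: cells stimulated with 0.4 nM T3 agonist during compound exposure; series mostly up to about 77 µM; on the % scale 0 is the no-effect control and ±100 the full control effect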). As to conditions: TR-UAS-bla HEK293, beta-lactamase ratio, antagonist mode, 18 h. The procedure, abridged: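 Inhibition of T3-driven (0.4nM final) beta-lactamase reporter activity was measured over 0.59 nM to 92 uM compound after 18 h at 37 C. The cells were GripTite HEK293 TR-UAS-bla in charcoal/dextran-stripped serum, with CCF4 ratio read-out and IC50 from Hill fits.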

Experiment [12] can be described thus: qHTS assay for small molecule activators of the p53 signaling pathway (AID 651743; active means well fitted activation curve with a large enough effect in the signal ratio, not every such curve was filed as active; the % refers to the signal ratio; further: series mostly up to about 92 µM; % of control where 0% means no effect). As to conditions: HCT-116 p53RE-bla, beta-lactamase FRET ratio, 16 h; activation: stronger effect = higher value. In a few lines: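 Read-out is fluorescence intensity from the LiveBLAzer B/G FRET substrate, added for 2 hours at room temperature after HCT-116 p53RE-bla cells had been incubated with compounds for 16 hours at 37 C.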

Experiment [13] in a line: qHTS assay for environmental chemicals that activate the Aryl hydrocarbon Receptor (AhR) signaling pathway (AID 651777; active means well fitted curve in the direction sought with a large enough effect; an effect the other way counts as inactive or inconclusive; further: % of control where 0% means no effect; nearly all actives have a fitted effect of over 15% in size). The conditions noted are these: 1A2-DRE human hepatoma cells, luciferase, 24 h; activation: stronger effect = higher value. The procedure, abridged: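 Luminescence (One-Glo, 30 min, room temperature) reports AhR-driven luciferase in stably transfected human hepatoma cells bearing DRE and CYP1A2 promoter. Cells (1,200/well) were treated with compound for 24 hr at 37 C in qHTS format.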

In experiment [14] the target is Peroxisome proliferator-activated receptor alpha (Homo sapiens) (UniProt Q07869). Nature of the experiment: qHTS assay for small molecule agonists of the peroxisome proliferator-activated receptor alpha (PPARalpha) signaling pathway (AID 651778; active means well fitted curve in the direction sought with a large enough effect; an effect the other way counts as inactive or inconclusive; further: % of control where 0% means no effect). As to conditions: PathHunter PPARalpha complementation, chemiluminescence, 6 h; max response: stronger effect = higher value. In a few lines:
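Chemiluminescence from complemented enzyme reported PPARalpha activation in cells after 6 hr of compound treatment at 37 C. The detection reagent was incubated for 60 min at room temperature, and compounds were scored as agonists.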

The nature of experiment [15]: qHTS assay for small molecule agonists of the antioxidant response element (ARE) signaling pathway measured by Nrf2-dependant transcriptional activity - cell viability counter screen (AID 720653; active means well fitted curve in the direction sought with a large enough effect in the repeat runs; an effect the other way counts as inactive or inconclusive; further: on the % scale 0 is the no-effect control and ±100 the full control effect). The conditions noted are these: ARE-bla HepG2 viability, CellTiter-Glo ATP luminescence, 16 h; max response: stronger effect = lower value. In a few lines:
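Cytotoxicity counter screen: intracellular ATP quantified by CellTiter-Glo luminescence in the same ARE-bla HepG2 plates, after 16 h compound exposure and a 2 h beta-lactamase substrate step.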

Experiment [16] in a line: qHTS assay for cell viability of the p53RE-bla HCT-116 cell line (AID 743292; active means well fitted curve in the direction sought with a large enough effect; an effect the other way counts as inactive or inconclusive; further: on the % scale 0 is the no-effect control and ±100 the full control effect; nearly all actives have a fitted effect of over 55% in size). In a few lines: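 ATP-based luminescent viability (CellTiter-Glo, 30 min RT) after 16 h compound treatment at 37 C of p53RE-bla HCT-116 cells, seeded at 4,000 cells/well and rested 5 h before dosing.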
The target of experiment [17] is Nuclear receptor subfamily 1 group I member 2 (Rattus norvegicus) (UniProt Q9R1A7). Nature of the experiment: qHTS assay for small molecule activators of the rat pregnane X receptor (rPXR) signaling pathway (AID 651751; call rule not given here; further: 0% is about no effect). The conditions noted are these: rPXR reporter cells, luciferase (One-Glo), 24 h.
Experiment [18] addresses Peroxisome proliferator-activated receptor gamma (Homo sapiens) (UniProt P37231). Description: qHTS assay for small molecule agonists of peroxisome proliferator-activated receptor gamma signaling (AID 588536; active means well fitted curve in the direction sought with a large enough effect in the signal ratio, with a control signal flat, not every such curve was filed as active; the % refers to the signal ratio; further: potency means the concentration at half of the fitted maximal effect;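 on activation: 0% = DMSO basal wells and 100% = rosiglitazone at 2 µM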). The procedure, abridged: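 Test agents, titrated, stimulated HEK293 UAS-bla cells overnight (16 h, 37 C). Substrate CCF4 was then added for two hours at room temperature before fluorescence reading.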

A short description of experiment [19]: qHTS assay for small molecule agonists of the antioxidant response element (ARE) signaling pathway measured by Nrf2-dependant transcriptional activity (AID 720636; active means well fitted curve in the direction sought with a large enough effect in the repeat runs; an effect the other way counts as inactive or inconclusive; further: % of control where 0% means no effect). In a few lines:
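Nrf2-dependent transcription read as ONE-Glo luciferase signal from ARE-luc HepG2 reporter cells after 16 hr compound treatment at 37 C, 5% CO2, in assay medium with 1% dialyzed FBS.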

Experiment [20] can be described thus: qHTS assay for cell viability of HEK293 cells (AID 743288; active means well fitted curve in the direction sought with a large enough effect; an effect the other way counts as inactive or inconclusive; further: on the % scale 0 is the no-effect control and ±100 the full control effect; nearly all actives have a fitted effect of over 50% in size). As to conditions: ATP luminescence (CellTiter-Glo), 18 h; max response: stronger effect = lower value. The procedure, abridged: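 Environmental chemicals tested in qHTS format against parental HEK293 cells; 18 h treatment, 37 C; read-out ATP luminescence (CellTiter-Glo), 30 min RT development.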

Structures are written as SMILES. Several values for one entry are separate records, joined by “and”; a condition that tells them apart may be missing. Equal values may be shown once. Results filed as inconclusive are left out. Activity calls are given as the source filed them. Unless noted, the call rests on the fitted dose curve.

Sequence of Thyroid hormone receptor beta (Homo sapiens) (P10828 whole entry, looked up): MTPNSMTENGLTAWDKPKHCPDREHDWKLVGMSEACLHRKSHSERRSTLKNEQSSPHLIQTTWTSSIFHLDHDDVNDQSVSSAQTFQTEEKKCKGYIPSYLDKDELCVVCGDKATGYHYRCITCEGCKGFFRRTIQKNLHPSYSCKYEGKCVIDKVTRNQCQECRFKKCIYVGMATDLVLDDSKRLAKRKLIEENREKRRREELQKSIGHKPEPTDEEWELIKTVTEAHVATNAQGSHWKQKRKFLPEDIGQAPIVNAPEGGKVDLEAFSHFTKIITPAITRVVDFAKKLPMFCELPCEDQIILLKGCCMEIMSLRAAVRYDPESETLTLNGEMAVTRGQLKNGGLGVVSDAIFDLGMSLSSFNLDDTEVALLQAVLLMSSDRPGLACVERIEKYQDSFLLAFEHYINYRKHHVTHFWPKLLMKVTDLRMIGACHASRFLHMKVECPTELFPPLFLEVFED
Sequence of Estrogen receptor (Homo sapiens) (P03372 whole entry, looked up): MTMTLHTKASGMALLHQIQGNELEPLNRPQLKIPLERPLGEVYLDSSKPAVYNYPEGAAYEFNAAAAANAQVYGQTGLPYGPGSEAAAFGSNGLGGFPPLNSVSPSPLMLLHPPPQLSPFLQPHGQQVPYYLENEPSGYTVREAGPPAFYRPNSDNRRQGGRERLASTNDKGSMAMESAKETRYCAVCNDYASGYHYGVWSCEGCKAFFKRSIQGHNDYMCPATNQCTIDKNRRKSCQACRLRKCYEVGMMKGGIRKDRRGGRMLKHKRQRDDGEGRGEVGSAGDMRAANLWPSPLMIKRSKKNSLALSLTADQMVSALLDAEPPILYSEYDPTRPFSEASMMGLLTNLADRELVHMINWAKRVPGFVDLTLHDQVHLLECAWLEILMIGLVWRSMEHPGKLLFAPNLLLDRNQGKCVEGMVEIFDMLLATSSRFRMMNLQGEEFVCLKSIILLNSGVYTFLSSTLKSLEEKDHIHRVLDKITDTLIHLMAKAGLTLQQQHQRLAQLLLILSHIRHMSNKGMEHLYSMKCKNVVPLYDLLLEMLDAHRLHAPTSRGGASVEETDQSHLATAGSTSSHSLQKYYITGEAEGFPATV
Sequence of Peroxisome proliferator-activated receptor delta (Homo sapiens) (Q03181 whole entry, looked up): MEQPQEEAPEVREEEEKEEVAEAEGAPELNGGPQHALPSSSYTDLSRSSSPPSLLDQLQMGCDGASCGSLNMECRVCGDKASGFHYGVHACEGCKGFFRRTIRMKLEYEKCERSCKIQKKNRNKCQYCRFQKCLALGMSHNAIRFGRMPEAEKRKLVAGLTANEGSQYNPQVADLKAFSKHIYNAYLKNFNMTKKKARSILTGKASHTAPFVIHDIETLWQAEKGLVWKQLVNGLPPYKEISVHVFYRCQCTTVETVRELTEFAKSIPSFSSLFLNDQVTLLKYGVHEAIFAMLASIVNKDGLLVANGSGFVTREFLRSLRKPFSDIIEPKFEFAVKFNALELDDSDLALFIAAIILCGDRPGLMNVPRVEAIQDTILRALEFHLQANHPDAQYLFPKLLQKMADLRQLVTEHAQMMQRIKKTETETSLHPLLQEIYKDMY
Sequence of Peroxisome proliferator-activated receptor gamma (Homo sapiens) (P37231 whole entry, looked up): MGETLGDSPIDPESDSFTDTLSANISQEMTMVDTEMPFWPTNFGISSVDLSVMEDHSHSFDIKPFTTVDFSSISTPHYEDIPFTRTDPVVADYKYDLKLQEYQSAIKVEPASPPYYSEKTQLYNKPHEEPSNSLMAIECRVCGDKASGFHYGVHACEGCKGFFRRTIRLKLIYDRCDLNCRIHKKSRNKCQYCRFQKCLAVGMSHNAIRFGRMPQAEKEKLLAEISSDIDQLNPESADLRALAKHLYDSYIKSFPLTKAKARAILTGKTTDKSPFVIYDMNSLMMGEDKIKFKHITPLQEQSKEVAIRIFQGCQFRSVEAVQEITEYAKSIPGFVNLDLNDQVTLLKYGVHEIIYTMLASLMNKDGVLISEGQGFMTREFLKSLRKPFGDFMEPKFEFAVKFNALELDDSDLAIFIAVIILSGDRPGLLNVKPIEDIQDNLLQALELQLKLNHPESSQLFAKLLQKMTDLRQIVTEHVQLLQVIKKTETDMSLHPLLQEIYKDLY
Sequence of Nuclear receptor subfamily 1 group I member 2 (Rattus norvegicus) (Q9R1A7 whole entry, looked up): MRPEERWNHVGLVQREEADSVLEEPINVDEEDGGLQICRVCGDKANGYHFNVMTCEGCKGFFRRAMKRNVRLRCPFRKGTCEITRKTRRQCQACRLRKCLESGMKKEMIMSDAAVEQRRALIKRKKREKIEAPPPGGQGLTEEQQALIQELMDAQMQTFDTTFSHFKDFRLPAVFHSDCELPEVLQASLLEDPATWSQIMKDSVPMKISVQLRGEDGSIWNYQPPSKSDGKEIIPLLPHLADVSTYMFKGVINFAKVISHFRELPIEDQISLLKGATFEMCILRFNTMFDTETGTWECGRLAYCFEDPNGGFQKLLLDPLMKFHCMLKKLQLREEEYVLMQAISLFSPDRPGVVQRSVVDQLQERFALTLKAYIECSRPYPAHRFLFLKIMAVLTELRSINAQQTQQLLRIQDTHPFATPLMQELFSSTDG
Sequence of Vitamin D3 receptor (Homo sapiens) (P11473 whole entry, looked up): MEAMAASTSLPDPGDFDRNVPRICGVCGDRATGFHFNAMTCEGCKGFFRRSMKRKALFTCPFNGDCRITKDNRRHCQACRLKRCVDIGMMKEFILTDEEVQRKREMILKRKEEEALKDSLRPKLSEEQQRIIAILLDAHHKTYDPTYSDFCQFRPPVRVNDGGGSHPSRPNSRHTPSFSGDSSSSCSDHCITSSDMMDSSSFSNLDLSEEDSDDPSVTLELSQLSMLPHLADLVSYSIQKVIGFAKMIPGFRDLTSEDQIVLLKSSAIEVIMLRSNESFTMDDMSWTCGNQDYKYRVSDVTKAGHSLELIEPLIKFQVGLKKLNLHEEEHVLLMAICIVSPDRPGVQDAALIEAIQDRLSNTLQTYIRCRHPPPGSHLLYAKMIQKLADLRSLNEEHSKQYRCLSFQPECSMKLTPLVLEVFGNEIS
Sequence of Retinoic acid receptor RXR-alpha (Homo sapiens) (P19793 whole entry, looked up): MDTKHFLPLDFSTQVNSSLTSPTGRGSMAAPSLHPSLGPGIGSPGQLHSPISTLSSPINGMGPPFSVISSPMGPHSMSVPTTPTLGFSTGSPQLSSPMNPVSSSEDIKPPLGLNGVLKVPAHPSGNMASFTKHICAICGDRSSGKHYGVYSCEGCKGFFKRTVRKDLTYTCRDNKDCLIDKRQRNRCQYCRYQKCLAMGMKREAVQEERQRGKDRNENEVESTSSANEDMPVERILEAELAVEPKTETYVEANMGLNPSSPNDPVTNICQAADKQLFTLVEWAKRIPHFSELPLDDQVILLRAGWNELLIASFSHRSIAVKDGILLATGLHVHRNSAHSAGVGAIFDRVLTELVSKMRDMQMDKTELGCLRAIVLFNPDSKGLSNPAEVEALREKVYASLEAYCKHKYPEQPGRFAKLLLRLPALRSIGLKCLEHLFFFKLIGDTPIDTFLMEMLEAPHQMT
Sequence of Peroxisome proliferator-activated receptor alpha (Homo sapiens) (Q07869 whole entry, looked up): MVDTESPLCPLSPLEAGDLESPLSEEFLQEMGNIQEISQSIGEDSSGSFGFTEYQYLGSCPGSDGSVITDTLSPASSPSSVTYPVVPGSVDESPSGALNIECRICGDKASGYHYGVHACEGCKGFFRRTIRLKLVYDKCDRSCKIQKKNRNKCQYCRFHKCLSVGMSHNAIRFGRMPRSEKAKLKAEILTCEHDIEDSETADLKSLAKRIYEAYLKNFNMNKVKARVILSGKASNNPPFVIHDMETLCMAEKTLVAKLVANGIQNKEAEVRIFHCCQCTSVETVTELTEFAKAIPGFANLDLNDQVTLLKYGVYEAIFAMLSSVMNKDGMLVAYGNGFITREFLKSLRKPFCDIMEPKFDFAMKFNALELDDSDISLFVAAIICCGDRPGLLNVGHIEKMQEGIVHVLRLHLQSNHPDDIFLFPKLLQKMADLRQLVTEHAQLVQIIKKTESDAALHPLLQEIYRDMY

Turning to `CCC[CH2][Sn]([CH2]CCC)([O]C(C)=O)[O]C(C)=O`, the Potency entry in experiment [1], in experiment [4], in experiment [5], in [7], in experiment [8] and in experiment [16] was “inactive” in each case. The Potency was 0.794 µM (active) in experiment [2] and 22.4 µM (active) in experiment [10]. For the same compound, the result in experiment [3] was inactive. The max response in experiment [6] was 5.61%; in experiment [9], 2.17%; in experiment [14], -2.27% (inactive); in experiment [15] it was -3.33% (inactive); in experiment [17], -0.354% (inactive). For the same compound, the activity change % (negative = inhibition) in [11] is -21.2% (inactive). The activation in experiment [12] is 4.26% (inactive); in experiment [13], -0.036% (inactive).
As for `CCN(CC)c1nc(C)cc(OP(=S)(OC)OC)n1`, the Potency entry in experiment [1], in experiment [2], in experiment [18], in experiment [4], in [5] and in [7] was “inactive” each time. Moreover, the Potency entry in experiment [8], in experiment [19] and in experiment [16] was “inactive” each time. Moreover, the compound was called inactive in [3]. In addition, the max response in experiment [6] was 26.8%; in [14] it was 3.1% (inactive); in experiment [15], -9.93% (inactive); in [20] it was -11.6% (inactive); in experiment [17], -1.67% (inactive). Moreover, the activity change % (negative = inhibition) in [11] is -11.6% (inactive). For the same compound, the values for the activation in experiment [12] and in experiment [13] were 1.41% (inactive) and 1.48% (inactive), respectively.
As for `O=[N+]([O-])c1ccc(Oc2ccc(C(F)(F)F)cc2[N+](=O)[O-])cc1`, the Potency result in [1], in experiment [2], in [8] and in [16] was “inactive” each time. The compound was classed as inactive in experiment [3]. Further, the Potency in experiment [18] is 3.55 µM (active). Moreover, the max response in experiment [9] is -9.24%; in experiment [10], 0.243% (inactive); in experiment [14], -0.519% (inactive); in experiment [15], -18.9% (inactive); in experiment [20], -11.9% (inactive); in experiment [17], 11.4% (inactive). In addition, the activity change % (negative = inhibition) in experiment [11] was 5.9% (inactive). Further, the figures for the activation in experiment [12] and in [13] were -0.528% (inactive) and 9.12% (inactive), respectively.
For the compound `COC(=O)NS(=O)(=O)c1ccc(N)cc1`, the Potency entry in experiment [1], in experiment [2], in [18], in experiment [4], in [5] and in experiment [7] was “inactive” each time. The Potency result in [8], in [19] and in experiment [16] was “inactive” each time. Further, in experiment [3], the result was inactive. In addition, the max response in experiment [6] was -13.8% and -12.5%; in experiment [9], 6.39% and -8.17%; in [10], -10.8% (inactive) and -3.57% (inactive); in [14], 0.635% (inactive) and -1.36% (inactive); in experiment [15], 9.3% (inactive) and -4.17% (inactive); in experiment [20] it was 0.196% (inactive) and -9.27% (inactive). For the same compound, the max response in experiment [17] was 2.14% (inactive) and -3.25% (inactive). Besides, in [11], the activity change % (negative = inhibition) is -3.22% (inactive) and 3.54% (inactive). The activation was -7.42% (inactive) and -0.724% (inactive) in experiment [12]; -0.0088% (inactive) and 0.402% (inactive) in experiment [13].
Turning to `CCCN(CC)CC1COC2(CCC(C(C)(C)C)CC2)O1` (stereo unspecified), the Potency entry in experiment [1], in experiment [2], in experiment [5], in experiment [7], in experiment [8] and in [16] was “inactive” in each case. In [3], the result was inactive. For the same compound, the max response is -11.3% in experiment [6]; -13.8% in experiment [9]; -5.06% (inactive) in experiment [10]; 0.269% (inactive) in experiment [14]; -11.5% (inactive) in experiment [15]; -13.1% (inactive) in experiment [20]. The max response in experiment [17] was -3.48% (inactive). Further, the activation in experiment [12] is -4.98% (inactive); in experiment [13] it was -1.94% (inactive).

The values above are taken from PubChem BioAssay (NCATS).
